# Assay results reported in PubChem BioAssay AID588342 (National Center for Advancing Translational Sciences (NCATS), 2011).
# Out of some 360,000 compounds screened, about 25,000 (6.9%) were called active. Entries that show only a call come without a potency. Inconclusive results (about 9%) are left out. The call rests on the fitted dose curve; in most records, active means well fitted inhibition curve with a large enough effect; inconclusive means small, poorly fitted or top-dose-only effect; inactive means flat fitted curve, though single readings scatter. Many of the other results were omitted from the sample, so actives are more common in it than they were.
# Biological target: Luciferin 4-monooxygenase (Photinus pyralis) (UniProt P08659)
# Assay: qHTS profiling assay for firefly luciferase inhibitor/activator using purifed enzyme and Km concentrations of substrates (counterscreen for miR-21 project); further: nearly all actives have a fitted effect of over 55% in size
# Settings: purified FLuc, luminescence inhibition; series mostly up to 57.5 µM
# Excerpt: MLPCN Grant: 1 R21 NS059478-01 (miR-21 grant) Assay Provider: NCGC NCGC Assay Overview: Firefly (Photinus pyralis) luciferase is one of the most commonly used transcriptional reporters for a number of reasons. It is considered one of the more dynamically responsive reporters -that is, responsive to changes in reporter transcription - as it requires no post-translational modifications and is enzymatically active directly after protein synthesis (Wood, 1998). Additionally, the half-life of the luciferase protein is short relative to other reporter-gene products (Wood, 1995). Whereas reporters with long half-lives potentially allow for increased signal due to accumulation of reporter-gene product, once accumulated in the cell, dynamic changes in reporter-gene expression may be difficult to detect(Fan and Wood, 2007; Almond et al., 2004). It has been shown that wild-type P. pyralis luciferase has a half-life of approximately […] hours in mammalian cells (Thompson et al., 1991). Firefly luciferase reporter-gene assays are also generally considered one of the most sensitive assay types (Wood, 1995; Wood, 1998). Although light produced in a bioluminescence reaction is of lower intensity than that produced during fluorescence emission, this is offset by little to no background light inherent to luminescent assays. Thus the luciferase reporter can be expressed at much lower levels than fluorescent proteins while still providing robust signal. # However, it was initially observed, in 1991, by Thompson et al., that compounds that resemble the substrates of firefly luciferase (FLuc) can act as competitive inhibitors of the enzyme, and that these compounds, upon interaction with luciferase in the cell, can actually stabilize the protein and increase its half-life. Accumulated intracellular FLuc protein can be measured as an increase in luminescence signal, upon addition of detection reagents (which contain high concentrations of FLuc substrates) commonly used in high-throughput screening. In cell-based reporter gene assays that use FLuc as the reporter gene to quantitate the potential influence of a given compound against the target biology, this apparent increase in luminescence can mistakenly be interpreted as identification of a compound that is active against the target of interest. This is the case for the miR-21 FLuc reporter gene assay used to identify inhibitors of the miR-21 pathway (PubChem AID 2289) - compounds of interest will inhibit miR-21 biogenesis/expression or activity, and are identified by causing an increase in luminescence, due to increased FLuc translation. However, FLuc inhibitory compounds that stabilize the FLuc protein will give an identical read-out, making it difficult to distinguish compounds that are active against the target from those active against FLuc. Previous profiling work to determine the prevalence of compounds that affect FLuc enzymatic activity (PubChem AID 411) identified that ~3% of the MLSMR library (then at ~72K) inhibited FLuc. […] Since the MLSMR had grown to ~350K compounds, and since it was expected that a significant percentage of compounds found active in the miR-21 FLuc assay would be FLuc inhibitors, the library was screened for activity against FLuc using a biochemical assay of purified FLuc and KM concentrations of FLuc substrates (D-luciferin and ATP).
# NCGC Assay Protocol Summary: Reagents: 50mM Tris acetate, pH 7.5; 10mM Mg acetate; 10uM D-luciferin (Sigma #L9504); 10uM ATP; 0.01% Tween-20; 0.05% BSA; 10nM P. pyralis luciferase (Sigma #L9506) Control compounds used were two known firefly luciferase inhibitors (compounds (2) and (5) in Auld et al., 2010), and DMSO. […]
# Sequence of Luciferin 4-monooxygenase (Photinus pyralis) (P08659 whole entry, looked up): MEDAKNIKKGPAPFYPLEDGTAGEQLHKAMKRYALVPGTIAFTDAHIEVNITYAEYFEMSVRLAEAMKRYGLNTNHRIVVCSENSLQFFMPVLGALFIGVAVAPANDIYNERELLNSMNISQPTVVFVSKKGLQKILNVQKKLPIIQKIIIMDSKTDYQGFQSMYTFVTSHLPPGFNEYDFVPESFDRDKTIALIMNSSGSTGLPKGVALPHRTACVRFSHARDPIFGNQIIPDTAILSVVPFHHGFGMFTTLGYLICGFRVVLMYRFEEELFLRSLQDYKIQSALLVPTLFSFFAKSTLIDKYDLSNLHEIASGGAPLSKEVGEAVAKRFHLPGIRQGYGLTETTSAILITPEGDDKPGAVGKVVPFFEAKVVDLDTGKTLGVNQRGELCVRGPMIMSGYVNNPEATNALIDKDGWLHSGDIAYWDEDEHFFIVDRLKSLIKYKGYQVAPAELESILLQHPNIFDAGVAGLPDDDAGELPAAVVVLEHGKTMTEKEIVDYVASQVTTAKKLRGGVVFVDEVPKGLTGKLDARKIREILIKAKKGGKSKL
row,Structure (SMILES),Potency
1,Cc1ccc(C(=O)CC2(O)C(=O)N(CCc3ccccc3)c3ccc(Br)cc32)cc1 (stereo unspecified),inactive
2,O=C(N/N=C/c1ccsc1)c1cc(O)cc(O)c1,21.3 µM (active)
3,CN1CCN(S(=O)(=O)c2ccc(N3CCN(c4ccccc4O)CC3)c([N+](=O)[O-])c2)CC1,inactive
4,Cc1ccc(NNC(=O)C2CCC2)cc1C,inactive
5,CC(C)CCNC(=O)Cn1c(=O)oc2cc(S(=O)(=O)N3CC(C)CC(C)C3)ccc21 (stereo unspecified),inactive
6,CN(C)c1nc(NN)nc(Nc2ccc(F)cc2)n1,inactive
7,Cc1ccccc1OCC(=O)Nc1c(C(=O)Nc2ccccc2F)oc2ccccc12,inactive
8,Cc1nc(SCC(=O)N2CCN(c3ccccc3)CC2)[nH]c(=O)c1C,inactive
9,CC(C)n1c(=O)[nH]c2cc(C(=O)Nc3ccccc3)ccc21,inactive
10,CC(C)CC(=O)NC(=S)NCc1ccccc1,inactive
11,O=C(N/N=C/c1cc2c(cc1Br)OCO2)C1COc2ccccc2O1 (stereo unspecified),13.5 µM (active)
12,CC(C)(C)C1CCc2c(sc(NC(=O)c3ccccc3F)c2C(=O)N2CCCCC2)C1 (stereo unspecified),inactive
13,Cc1sc(NC(=O)c2ccc3ncsc3c2)c(C(N)=O)c1C,1.07 µM (active)
14,CC(C)(C)c1ccc(S(=O)(=O)N2CCN(C(=O)c3ccc4c(c3)C(=O)N(Cc3ccncc3)C4=O)CC2)cc1,inactive
15,CN(C)c1nc(-c2cccnc2)nc(-c2ccc(Cl)cc2)c1C#N,inactive
16,Cn1c(=NC(=O)c2ccco2)sc2cccc(F)c21,3.38 µM (active)
17,O=C(CCc1nc(-c2ccccc2)no1)Nc1cccc(C(=O)NC2CC2)c1,inactive
18,COC(=O)[C@@H]1CCCN1C(=O)c1cc(COc2cccc3cccnc23)on1,inactive
19,COc1ccc(NC(=O)COC(=O)c2ccncc2)c(OC)c1,inactive
20,CCc1nc2cccnc2n1-c1ccc(CC(=O)Nc2c(C)cccc2C)cc1,inactive
21,CC(C)Cc1cc(C(=O)NCCc2ccccc2)no1,10.7 µM (active)
22,CC(C)NC(=O)NCCCCCCS(C)=O (stereo unspecified),inactive

row,Structure (SMILES),Potency
1,COc1ccc2oc(C(=O)NCc3ccco3)c(C)c2c1,16.9 µM (active)
2,Cc1ccccc1NC(=O)Cn1c(=O)n(CCc2ccccc2)c(=O)c2ccccc21,inactive
3,CC(=O)Nc1ccc(NC(=O)CSc2ncnc3c2cnn3Cc2ccccc2)cc1,inactive
4,COc1ccc2c(CC(=O)OCC(=O)Nc3ccccc3[N+](=O)[O-])coc2c1,inactive
5,CCN(CC)c1ccc(NC(=O)CN2C(=O)c3cccnc3Oc3ccc(Cl)cc32)c(C)c1,inactive
6,COc1ccc(NC(=O)CSc2ncnc3[nH]ncc23)cc1,inactive
7,O=C(Nc1cccc([N+](=O)[O-])c1)Nn1cnnc1,inactive
8,O=C(CSc1ncnc2scc(-c3ccccc3)c12)NCc1ccc2c(c1)OCO2,inactive
9,O=C(CCNS(=O)(=O)c1ccc(Br)cc1)NCC1CCCO1 (stereo unspecified),inactive
10,Cc1ccc(NC(=O)c2ccccn2)cc1S(=O)(=O)N1CCOCC1,inactive
11,CSc1ccc(/C=N\NC(=O)CC(=O)NC(C)C)cc1,inactive
12,O=C1CC[C@H](O)CCN1[C@H](CSc1ccc(Br)cc1)Cc1ccccc1,inactive
13,CC1=C(C(=O)N2CCN(c3cccc(C(F)(F)F)c3)CC2)C2(CCCCC2)OC1=O,inactive
14,O=C(Cc1cc(=O)[nH][nH]1)N/N=C/c1ccccc1[N+](=O)[O-],inactive
15,COc1cccc(N(C(=O)c2snc(C(N)=O)c2N)C(C(=O)NCC2CCCO2)c2c[nH]c3ccccc23)c1 (stereo unspecified),inactive
16,O=C(c1cc2cc(Br)cc(Br)c2oc1=O)N1CCOCC1,inactive
17,O=C(NCC(c1cccs1)N1CCOCC1)c1cc(-c2ccccn2)nc2ccccc12 (stereo unspecified),inactive
18,CCN(C(=O)c1sc2cc(OC)ccc2c1Cl)c1ccccc1,inactive
19,CCCN1CCN(CCCNC(=O)c2ccc3nc(Cc4ccccc4)oc3c2)CC1,inactive
20,COc1ccc(S(=O)(=O)N2CCOCC2)cc1NC(=O)Cc1c(F)cccc1Cl,inactive
21,COc1cccc(OC)c1C(=O)Nc1nnc(C(C)C)s1,inactive
22,CC(C)CN(C(=O)CSc1ncnc2sccc12)C1CCS(=O)(=O)C1 (stereo unspecified),inactive

row,Structure (SMILES),Potency
1,CC(C)NS(=O)(=O)c1ccc(NC(=O)c2cccnc2)cc1,inactive
2,O=C(Cc1nn[nH]n1)NCCC1=CCCCC1,inactive
3,Cc1cc(C(=O)COc2ccc(Br)cc2F)c(C)n1C1CC1,13.5 µM (active)
4,CCc1ccccc1NC(=O)c1sc2nc3c(cc2c1N)CN(Cc1ccccc1)CC3,inactive
5,O=C(CN1CCOCC1)Nc1c(Cl)cc(Cl)cc1Cl,inactive
6,Cc1ccc(CCCOC(=O)C[N+]2(C)CCCC2)cc1,inactive
7,Cc1cccc(NC(=O)Cn2c(C(F)(F)F)nc3ccccc32)c1C,inactive
8,Cc1ccc(-c2cc(C(=O)Nc3nn[nH]n3)c3ccccc3n2)c(C)c1,15.1 µM (active)
9,COc1cc([N+](=O)[O-])ccc1NC(=O)CN1CCCC1,inactive
10,Cc1ccc(S(=O)(=O)NNC(=S)NC(C)(C)C)cc1,inactive
11,COc1ccccc1/C=C/C(=O)NC(=S)N1CCOCC1,12 µM (active)
12,CCCc1nc2c(c(=O)c3ccccc3n2C)c(=O)n1C1CCCCCC1,inactive
13,Cc1cc(C(=O)COC(=O)C2CC2)c(C)n1-c1ccc(F)cc1,0.169 µM (active)
14,Cc1ccccc1OCc1ccc(-c2nc(C#N)c(N3CCCCC3)o2)o1,inactive
15,COc1ccc(/C=N/N(C)C2=NS(=O)(=O)c3ccccc32)cc1OC,inactive
16,O=C(Cn1ncc2c3ccccc3n(Cc3ccccc3)c2c1=O)NCCCN1CCOCC1,inactive
17,COc1cc(Nc2nc3ccc(Cl)cc3n3cnnc23)cc(OC)c1OC,inactive
18,O=C(Nc1ccc(Oc2ccccc2)cc1)C1CCN(S(=O)(=O)c2ccc(Cl)cc2)CC1,inactive
19,CCOC(=O)CCc1c(C)c(C#N)c2[nH]c3ccccc3n2c1=O,inactive
20,CN(C)S(=O)(=O)c1ccc(NC(=O)COC(=O)c2n[nH]c3ccccc23)cc1,inactive
21,COc1cccc(-c2coc3cc4oc(=O)c(CC(=O)O)c(C)c4cc23)c1,19 µM (active)
22,COc1cccc(N2CC(NC(=O)/C=C\c3ccccc3)CC2=O)c1 (stereo unspecified),inactive

row,Structure (SMILES),Potency
1,CC(=O)Nc1ccc(S(=O)(=O)Nc2nccc(/C=C/c3ccccc3F)n2)cc1,inactive
2,COc1cccc(OCc2cc(C(=O)N3CCN(C(=O)c4ccco4)CC3)no2)c1,12 µM (active)
3,COc1ccc(-c2cc(C(F)(F)F)nc(NCc3cccnc3)n2)cc1,inactive
4,COc1ccc(NC(=O)CN(C)C(=O)c2cc(-c3ccc(C)o3)nc3ccccc23)cc1,3.38 µM (active)
5,COc1ccc(SCc2cc(=O)c3ccc(C)c(C)c3[nH]2)cc1,inactive
6,Cc1ccc(Cl)cc1N(C)C(=O)C1CCCN(c2ncnc3onc(-c4ccc(F)cc4)c23)C1 (stereo unspecified),inactive
7,CC(=O)Cn1cnc2c(cnn2-c2ccccc2)c1=O,inactive
8,c1csc(-c2nc(-c3ccncc3)no2)c1,13.5 µM (active)
9,O=C(CCc1ccccc1)Nc1nn[nH]n1,inactive
10,O=C(NC1=NCCS1)[C@H](Cc1ccccc1)N1C(=O)c2ccccc2C1=O,inactive
11,COc1ccc(-n2cnnc2SCC(=O)Nc2cccc([N+](=O)[O-])c2)cc1,inactive
12,O=C(CCN1CCCO1)N1CCCC(N2CCN(c3cccc(C(F)(F)F)c3)CC2)C1 (stereo unspecified),inactive
13,N/C(=N\OC(=O)c1ccc2c(c1)OCO2)c1ccc(Br)cc1,1.69 µM (active)
14,CCc1nnc(SCC(=O)Nc2cc(OC)ccc2OC)nc1CC,inactive
15,CCOC(=O)N1CCN(Cc2nnc(-c3ccccc3Cl)o2)CC1,inactive
16,COc1ccc(OC)c(S(=O)(=O)Nc2ccccc2F)c1,inactive
17,CCc1ccc(-c2nnn(Cc3nn[nH]n3)n2)cc1,26.9 µM (active)
18,O=C(Nc1ccc2c(c1)OCCO2)c1ccoc1,21.3 µM (active)
19,CCN(CC)c1ccc(NS(=O)(=O)c2cc(-c3cc(C)no3)ccc2C)c(C)c1,inactive
20,COc1ccccc1C(=O)CSc1cccc[n+]1[O-],inactive
21,Cn1cnnc1SCC(=O)Nc1ccc(N2CCOCC2)cc1,inactive
22,O=C(Cc1ccc(F)cc1)N/N=C/c1ccc2c(c1)OCO2,inactive

row,Structure (SMILES),Potency
1,O=C(COc1ccc(Cl)cc1)Nc1ccccc1OCc1cc(=O)n2ccccc2n1,inactive
2,Cc1ccc(/C=N/NC(=O)COc2ccccc2-c2ccccc2)cc1,inactive
3,Cn1nnnc1SCCCNCc1ccc(Cl)cc1,inactive
4,Cc1cc(Br)ccc1NC(=S)NC1CCCC1,inactive
5,CCCCc1ccc(NC(=O)CN2C(=O)NC(Cc3ccccc3)C2=O)cc1 (stereo unspecified),inactive
6,COc1ccc(C(=O)/C=C/c2ccc(OC3CSC3)cc2)cc1,12 µM (active)
7,N#Cc1ccc(C(=O)Nc2cccc3cccnc23)c(F)c1,inactive
8,NC(=O)CSc1nc2c(oc3ccccc32)c(=O)n1Cc1ccccc1,inactive
9,Cc1cc2ccccc2n1CCC(=O)O,inactive
10,CCN(Cc1ccccc1)S(=O)(=O)c1ccc2c(c1)CCCN2C(C)=O,inactive
11,CC(C)Cn1c(N)c(C(=O)COC(=O)C2CCCN2C(=O)c2cccs2)c(=O)n(C)c1=O (stereo unspecified),inactive
12,COc1ccc(OC)c(NC(=O)CN2CCCN(Cc3cc(C)ccc3C)S2(=O)=O)c1,inactive
13,Cc1nn(Cc2ccc(Cl)cc2)c(Cl)c1/C=N/NC(=O)CNc1ccccc1F,inactive
14,Cc1ccc2[nH]cc(CCCN3C(=O)c4ccccc4C3=O)c2c1,inactive
15,CCc1ccccc1NC(=O)Cn1c(=O)n(CC2CCC(C(=O)NCCc3ccccc3)CC2)c(=O)c2ccccc21 (stereo unspecified),inactive
16,CC1CCN(C(=S)c2cccc(O)c2)CC1,inactive
17,O=C(CNC(=O)c1ccc(F)cc1)c1ccccc1,19 µM (active)
18,CCOC(=O)c1ccccc1NC(=O)COC(=O)C(Cc1c[nH]c2ccccc12)NC(C)=O (stereo unspecified),inactive
